The supplement of paper PMC7156485
Where “and” joins values, the source holds several entries; their conditions need not be identical. Equal entries are not always repeated. ± gives the standard deviation of the averaged measurements.

What was measured:
Conditions in all cases: concentration: 10 µM; 24 h
HCC1569 [1] = test: cell number relative to DMSO (% of DMSO); higher = more cells (less growth inhibition / toxicity)
In short: (§1)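 Six fields per well were imaged at ×10 after the cells were fixed in 3.7% formaldehyde and stained with a rabbit anti-H1.0 antibody, an AlexaFluor 647 secondary and DAPI. The HCC1569 and TDF cells had been plated at 800 per well in 384-well plates (RPMI, 10% FBS) and treated in triplicate with compounds at 10 µM for 24 h at 37 °C. The values are the median of replicates of H1.0 nuclear intensity or cell number, as percent of the plate control. Smoothing for positional effects was applied to HCC1569 data.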

TDF [2] = test: as above
In short: as §1

TDF [3] = test: H1.0 immunofluorescence intensity relative to DMSO (% of DMSO); higher = stronger H1.0 induction, active = 120 or more
In short: as §1

HCC1569 [4] = test: H1.0 immunofluorescence intensity relative to DMSO (% of DMSO); higher = stronger H1.0 induction, active = 140 or more
In short: as §1
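Throughout, for H1.0 immunofluorescence intensity relative to DMSO: TDF is a line of transformed human dermal fibroblasts of mesenchymal origin.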
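Throughout, for cell number relative to DMSO: TDF denotes transformed human dermal fibroblasts of mesenchymal origin.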

Row | Structure (SMILES) | cell number (HCC1569 [1]) | cell number (TDF [2]) | H1.0 immunofluorescence intensity (TDF [3]) | H1.0 immunofluorescence intensity (HCC1569 [4])
1 | CCCCCCCCC=CCCCCCCCC(=O)O [9(Z)-Octadecenoic acid] | 104 | 97.1 | 97.5 (inactive) | 103 (inactive)
2 | COC(C(=O)C(O)C(C)O)C1Cc2cc3cc(OC4CC(OC5CC(O)C(O)C(C)O5)C(O)C(C)O4)c(C)c(O)c3c(O)c2C(=O)C1OC1CC(OC2CC(OC3CC(C)(O)C(O)C(C)O3)C(O)C(C)O2)C(O)C(C)O1 (stereo not drawn) [Plicamycin] | 60.8 | 36 | 103 (inactive) | 126 (inactive)
3 | O=c1c(O)c(-c2ccccc2O)oc2cc(O)cc(O)c12 [Datiscetin] | 101 | 106 | 92.1 (inactive) | 87.7 (inactive)
4 | CCCNCC(O)COc1ccccc1C(=O)CCc1ccccc1.Cl [(S)-(-)-propafenone hydrochloride] | 98.4 | 104 | 90.3 (inactive) | 111 (inactive)
5 | CCCCCCCCCCCC=CC(C)(C)C=CCCCC(=O)O [7,7-Dimethyleicosadienoic acid] | 105 ± 6.3 | 99.5 ± 3.4 | 99 (inactive) | 95.5 (inactive)
6 | CSc1ccc2c(c1)N(CCC1CCCCN1C)c1ccccc1S2 (stereo not drawn) [Thioridazine] | 102 | 102 | 105 (inactive) | 133 (inactive)
7 | CCCCCCCCCCCCCCC[C@@H](O)[C@@H](N)CO [(2S,3R)-2-amino-1,3-octadecanediol] | 97.2 | 39.4 | 120 (active) | 96.2 (inactive)
8 | COC(=O)c1ccc2c(c1)NC(=O)C2=C(Nc1ccc(N(C)C(=O)CN2CCN(C)CC2)cc1)c1ccccc1 [Vargatef] | 95.2 | 106 | 84.3 (inactive) | 113 (inactive)
9 | CC(C)NCC(O)COc1ccc(CC(N)=O)cc1 (stereo not drawn) [Atenolol] | 99.9 | 102 | 94.7 (inactive) | 113 (inactive)
10 | CC1=c2[nH]c3c(c2CCN1)C=CC(=O)C=3.Cl.O.O | 98.2 | 89 | 97.7 (inactive) | 144 (active)
11 | O=C(Nc1cccc(Nc2nccc(Nc3cccc(C(F)(F)F)c3)n2)c1)C1CC1 [Aurora Kinase Inhibitor III] | 63 ± 1.4 | 35.8 ± 3.4 | 129 (active) | 247 (active)
12 | COc1cc2c(c(OC)c1OC)-c1c(cc3c(c1OC)OCO3)CC(C)C(C)(O)C2OC(=O)c1ccccc1 (stereo not drawn) [Schisantherin A] | 106 | 95 | 98.5 (inactive) | 97.7 (inactive)
13 | c1ccc(-c2n[nH]c3c2oc2ccccc23)cc1 | 101 | 103 | 94.2 (inactive) | 126 (inactive)
14 | O=[N+]([O-])c1cccc2cn[nH]c12 [7-Nitroindazole] | 105 | 109 | 90.5 (inactive) | 92.6 (inactive)
15 | COc1cc(-c2oc3cc(O)cc(O)c3c(=O)c2OC2OC(CO)C(O)C(O)C2O)cc(OC)c1O (stereo not drawn) [Syringetine-3-glucoside] | 102 | 93 | 101 (inactive) | 90.4 (inactive)
16 | CS(=O)(=O)O.N=C(N)SCCc1ccc(OCc2ccc([N+](=O)[O-])cc2)cc1 | 88.6 | 78.2 | 125 (active) | 158 (active)
17 | CCCCCC=CCC=CCC=CC=CC(O)CCCC(=O)O (racemic) | 101 | 93 | 109 (inactive) | 102 (inactive)
18 | CCCCCC(O)C=CC1C(O)CC(O)C1CC=CCCCC(=O)O (stereo not drawn) [8-Epi-prostaglandin F2a] | 102 | 110 | 96.2 (inactive) | 100 (inactive)
19 | Nc1nc(=O)n(C2CSC(CO)O2)cc1F (stereo not drawn) [Emtricitabine] | 105 | 99.4 | 96.1 (inactive) | 105 (inactive)
20 | COC(=O)/C=C/c1cccc(N(Cc2ccc(-c3ccc(N(C)C)cc3)cc2)C(=O)C2CCCCC2)c1 | 91.5 | 95.9 | 90.7 (inactive) | 106 (inactive)
21 | CC(=O)OC1(C(C)=O)CCC2C3C=C(Cl)C4=CC(=O)C5CC5C4(C)C3CCC21C (stereo not drawn) [Cyproterone acetate] | 91.8 | 99.8 | 92.2 (inactive) | 98.5 (inactive)
22 | O=C(CCCCCCc1ccccc1)c1ncc(-c2ccccn2)o1 [7-phenyl-1-[5-(2-pyridinyl)-1,3-oxazol-2-yl]-1-heptanone] | 104 | 104 | 98.3 (inactive) | 107 (inactive)
23 | COc1cc2c(c(OC)c1OC)-c1c(cc3c(c1OC)OCO3)C[C@H](C)[C@@](C)(O)C2 | 97.6 | 95.4 | 96.3 (inactive) | 101 (inactive)
24 | COc1cc2nc(N3CCN(C(=O)C4COc5ccccc5O4)CC3)nc(N)c2cc1OC (stereo not drawn) [Doxazosin] | 96.5 | 107 | 100 (inactive) | 113 (inactive)

Row | Structure (SMILES) | cell number (HCC1569 [1]) | cell number (TDF [2]) | H1.0 immunofluorescence intensity (TDF [3]) | H1.0 immunofluorescence intensity (HCC1569 [4])
25 | CCCCS(=N)(=O)CCC(N)C(=O)O [L-Buthionine-sulfoximine] | 102 | 96.6 | 97.4 (inactive) | 95.6 (inactive)
26 | O=C(c1ccc(OCCN2CCCCC2)cc1)c1c(-c2ccc(O)cc2)sc2cc(O)ccc12 [Raloxifene] | 95.5 | 105 | 102 (inactive) | 127 (inactive)
27 | CCC1(O)CC2CN(CCc3c([nH]c4ccccc34)C(C(=O)OC)(c3cc4c(cc3OC)N(C)C3C(O)(C(N)=O)C(O)C5(CC)C=CCN6CCC43C65)C2)C1.O=S(=O)(O)O (stereo not drawn) [Vindesine sulfate] | 55.4 | 8.86 | 155 (active) | 179 (active)
28 | Cl.O=S(=O)(c1cccc2c(Cl)cccc12)N1CCCNCC1 | 99 and 96.6 | 104 | 103 (inactive) and 93.2 (inactive) | 105 (inactive) and 97.4 (inactive)
29 | CC(C)(C)c1nc2c3cc[nH]c(=O)c3c3cc(F)ccc3c2[nH]1 | 110 | 103 | 87 (inactive) | 101 (inactive)
30 | CCOc1ccccc1OCCNC(C)Cc1ccc(OC)c(S(N)(=O)=O)c1 (stereo not drawn) [Tamsulosin] | 98.8 | 96.7 | 97.8 (inactive) | 95.4 (inactive)
31 | NC(=NCc1ccccc1)NC(=O)c1nc(Cl)c(N)nc1N [Benzamil] | 99.9 | 99.9 | 98.7 (inactive) | 112 (inactive)
32 | COc1c(O)c2c(=O)cc(OC)c3c4c(OC)cc(=O)c5c(O)c(OC)c6c(c(c1CC(C)(O)C6C(C)=O)c23)c54 (stereo not drawn) [Hypocrellin A] | 75.8 | 67.1 | 97.2 (inactive) | 108 (inactive)
33 | Nc1ccc2c3c(cccc13)C(=O)NC2=O [4-Amino-1,8-naphthalimide] | 94.1 | 77.8 | 104 (inactive) | 150 (active)
34 | COC(=O)Nc1nc2ccc(C(=O)c3ccc(F)cc3)cc2[nH]1 [Flubendazole] | 65.9 | 9.66 | 151 (active) | 168 (active)
35 | CCCCc1c(-c2ccc(OC)cc2)[nH]c2nccnc12 [Aloisine, RP106] | 94.7 | 97.5 | 93.2 (inactive) | 110 (inactive)
36 | CC1c2cccc(O)c2C(O)=C2C(=O)C3(O)C(O)=C(C(N)=O)C(=O)C(N(C)C)C3C(O)C21 (stereo not drawn) [Doxycycline] | 101 | 93.9 | 108 (inactive) | 115 (inactive)
37 | COc1cc2c(cc1-c1c(C)noc1C)ncc1[nH]c(=O)n([C@H](C)c3ccccn3)c12 | 75 | 66.3 | 138 (active) | 218 (active)
38 | CN(C)CCCN1c2ccccc2CCc2ccccc21.Cl [Imipramine.HCl] | 100 | 97.4 | 95.2 (inactive) | 100 (inactive)
39 | CC(C)c1cc(C(C)C)c(CC(=O)NS(=O)(=O)Oc2c(C(C)C)cccc2C(C)C)c(C(C)C)c1 | 94.4 | 103 | 89.8 (inactive) | 110 (inactive)
40 | CN(C)CCC(c1ccc(Br)cc1)c1ccccn1.O=C(O)C=CC(=O)O (single isomer, unassigned; (+)) [(+)-Brompheniramine maleate] | 96.5 | 79.5 | 113 (inactive) | 102 (inactive)
41 | CN1CCN(CCC=C2c3ccccc3Sc3ccc(S(=O)(=O)N(C)C)cc32)CC1.Cl [Thiothixene hydrochloride] | 95 | 107 | 98.5 (inactive) | 96.8 (inactive)
42 | OB1OCc2cc(F)ccc21 [5-fluoro-2,1-benzoxaborol-1(3H)-ol] | 104 | 104 | 95.6 (inactive) | 98.5 (inactive)
43 | COC1C(OC(=O)c2ccc(C)[nH]2)C(O)C(Oc2ccc3c(O)c(NC(=O)c4c[nH]c(C(=O)Nc5c(O)c6ccc(OC7OC(C)(C)C(OC)C(OC(=O)c8ccc(C)[nH]8)C7O)c(C)c6oc5=O)c4C)c(=O)oc3c2C)OC1(C)C (stereo not drawn) [Coumermycin A1] | 94.7 | 100 | 93.5 (inactive) | 101 (inactive)
44 | O=C(O)CCC(=O)c1ccc(-c2ccccc2)cc1 [Fenbufen] | 101 | 103 | 92.2 (inactive) | 119 (inactive)
45 | OCC(CO)(CO)NCC(O)Cn1c2ccc(Cl)cc2c2cc(Cl)ccc21 (stereo not drawn) | 74.3 | 76.8 | 125 (active) | 168 (active)
46 | CCN1CCCC1CNC(=O)c1c(OC)ccc(Br)c1OC (stereo not drawn) [Remoxipride] | 101 | 101 | 96.7 (inactive) | 108 (inactive)
47 | COc1ccc2c(c1)c(CC(=O)N1CCOCC1)c(C)n2C(=O)c1ccc(Cl)cc1 | 102 | 104 | 94.6 (inactive) | 104 (inactive)
